Most compounds without a hit are left out; they make up all but 10% or so of the library.
RORg inh: qHTS for inhibitors of ROR gamma transcriptional activity. AID 2551, 2010. Nuclear receptor ROR-gamma (Mus musculus), P51450. Potency, µM (highest dose often 53.6 µM), hits mostly inhibitors. Drosophila S2 Gal4-RORgamma UAS-luciferase reporter, 20 h. 310,000 compounds, 5.4% hits; note: nearly all actives have a fitted effect of over 60% in size
Target sequence (P51450 whole entry, looked up, the tested form may be a part): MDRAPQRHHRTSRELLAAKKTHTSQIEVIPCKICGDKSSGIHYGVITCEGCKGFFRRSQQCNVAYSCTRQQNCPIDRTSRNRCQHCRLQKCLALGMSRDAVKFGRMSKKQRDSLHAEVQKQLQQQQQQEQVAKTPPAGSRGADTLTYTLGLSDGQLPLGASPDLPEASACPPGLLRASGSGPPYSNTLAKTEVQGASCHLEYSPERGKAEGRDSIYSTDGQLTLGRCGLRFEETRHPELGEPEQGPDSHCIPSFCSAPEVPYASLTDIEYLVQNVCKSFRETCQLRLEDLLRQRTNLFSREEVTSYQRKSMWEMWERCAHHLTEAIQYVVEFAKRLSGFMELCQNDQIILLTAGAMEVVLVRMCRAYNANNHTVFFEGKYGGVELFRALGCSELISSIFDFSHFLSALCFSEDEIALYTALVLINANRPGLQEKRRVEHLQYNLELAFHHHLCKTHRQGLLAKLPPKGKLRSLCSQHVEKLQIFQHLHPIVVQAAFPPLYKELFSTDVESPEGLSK
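Drosophila Schneider cells stably carrying a metallothionein-driven Gal4 DBD–ROR gamma fusion and a UAS-Photinus luciferase reporter were exposed to compound for 1 hr, then induced with copper sulfate (700 uM final) for 20 hr at ambient temperature before luminescence reading.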
ELG1 repair inh: qHTS screen for small molecules that inhibit ELG1-dependent DNA repair in human embryonic kidney (HEK293T) cells expressing luciferase-tagged ELG1 | 330,000 compounds, 2.3% hits | HEK293T ELG1-luciferase reporter, luminescence, 16 h; DNA damage induced by 5-fluorouridine | Potency, µM (series often up to 46.1 µM), most hits filed as inhibitors; note: nearly all actives have a fitted effect of over 55% in size
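Step one: seed 2,000 cells per well. Step two: pin-transfer compound or DMSO alongside 5-fluorouridine. Step three: incubate 16 hr, 37 °C, 5% CO2. Step four: add ONE-Glo, wait 30 min, read luminescence.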
SW480 rereplic: A quantitative high throughput screen for small molecules that induce DNA re-replication in SW480 colon adenocarcinoma cells. Potency, µM (highest dose often 46.1 µM), usual class: activators. 340,000 compounds, 1.8% hits. SW480 DNA re-replication, Hoechst DNA content imaging, 48 h; note: nearly all actives have a fitted effect of over 55% in size
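250 cells/well; 23 nL cpd via pin tool; 48 hr, 37 C, 5% CO2; Hoechst 40 min; imager read of total nuclear intensity, ex 405/em 500-530 nm.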
MCF10A rereplic: A quantitative high throughput screen for small molecules that induce DNA re-replication in MCF 10a normal breast cells. MCF 10A DNA re-replication, Hoechst nuclear intensity, 48 h. Potency, µM (titrated, usually from 46.1 µM), usual class: activators. 350,000 compounds, 2.9% hits. AID 624296, 2012; note: nearly all actives have a fitted effect of over 50% in size
Gal4-VP16 FLuc: VP16 counterscreen qHTS for inhibitors of ROR gamma transcriptional activity | Drosophila S2 Gal4-VP16 UAS-luciferase, luminescence, 20 h | 310,000 compounds, 3.5% hits | Potency, µM (highest dose often 53.6 µM), most hits filed as inhibitors | AID 2546, 2010;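 note: Gal4-VP16 expression switched on by copper sulfate through the metallothionein promoter; nearly all actives have a fitted effect of over 50% in size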
Of the large screens only hits and unclear results are named; the others gave an inactive call. Calls come from the whole dose curve; as a rule, active = well fitted curve in the direction sought with a large enough effect; inconclusive = small, poorly fitted or top-dose-only effect, or another doubt; inactive = no such curve, though single readings can be large; an effect the other way counts as inactive or inconclusive.

Cc1onc(-c2ccccc2)c1-c1n[nH]c(=S)n1-c1ccccc1Cl	RORg inh 4.5µM, Gal4-VP16 FLuc 16µM
O=C(c1ccccc1Cl)N1CCC(n2cccc2)CC1	none
CC(=O)NC1=C(Nc2ccc(N(C)C)cc2)C(=O)c2ccccc2C1=O	ELG1 repair inh inconclusive
COc1ccc(/C=N/NC(=O)C[n+]2ccccc2)c(OC)c1	MCF10A rereplic 1µM
C=CCOC(=O)CSCC(NC(=O)OC(C)(C)C)C(=O)OCC (centres undefined)	RORg inh 8.9µM, Gal4-VP16 FLuc 11µM
CC(C)N(C(=O)CSc1ccc(S(=O)(=O)N2CCCCC2)cn1)c1ccccc1	ELG1 repair inh inconclusive, MCF10A rereplic 5.8µM (no result: RORg inh, Gal4-VP16 FLuc)
Cc1ccc(C(=O)Nc2ccccc2N2CCCCC2)o1	MCF10A rereplic inconclusive
N#C/C(=C\c1c(Oc2ccccc2F)nc2ccccn2c1=O)C(=O)NC1CCS(=O)(=O)C1 (centres undefined)	SW480 rereplic inconclusive, MCF10A rereplic 16µM
COc1ccc(Cl)cc1C(=O)NNC(=O)CN1C(=O)C2CC=CCC2C1=O (centres undefined)	none
CN1CCN(NC(=O)c2cc(-c3ccccn3)nc3ccccc23)CC1	ELG1 repair inh inconclusive
Cc1cc(O)c(N=Cc2cc3c(cc2[N+](=O)[O-])OCO3)cc1C	SW480 rereplic inconclusive, MCF10A rereplic 16µM (no result: RORg inh, ELG1 repair inh, Gal4-VP16 FLuc)
COc1ccc(C(=O)Nc2nc3ccccc3[nH]2)cc1S(=O)(=O)N1CCOCC1	RORg inh inconclusive, SW480 rereplic inconclusive
N#C/C(=C\c1c(Oc2ccccc2Cl)nc2ccccn2c1=O)C(=O)NC1CCS(=O)(=O)C1 (centres undefined)	SW480 rereplic inconclusive, MCF10A rereplic inconclusive
CC(=O)c1c(C)[nH]c(C(=O)Nc2nc(-c3ccc(Cl)cc3)cs2)c1C	RORg inh inconclusive, ELG1 repair inh inconclusive, MCF10A rereplic 23µM, Gal4-VP16 FLuc inconclusive
CCC(=O)Nc1ccc(NC(=O)CSc2nnnn2C2CCCC2)cc1C	none
CC1=NN(C(N)=S)C(=O)C1N=Nc1ccc(Cl)cc1 (centres undefined)	RORg inh 0.4µM, ELG1 repair inh inconclusive, SW480 rereplic 18µM, Gal4-VP16 FLuc 1.1µM
Cc1c(Cl)cccc1NC(=O)c1ccco1	SW480 rereplic inconclusive, Gal4-VP16 FLuc inconclusive
O=c1ccc(-c2ccc(S(=O)(=O)Nc3ccc(F)cc3)s2)n[nH]1	MCF10A rereplic inconclusive
O=C(NC(=S)Nc1ccc(Oc2ccc(Cl)cc2)cc1)c1ccccc1	RORg inh 3.5µM, MCF10A rereplic inconclusive, Gal4-VP16 FLuc 7.9µM
Cc1[nH]n(C(N)=S)c(=O)c1N=Nc1cccc(C(F)(F)F)c1	RORg inh 0.11µM, ELG1 repair inh inconclusive, Gal4-VP16 FLuc 0.4µM
CN(C(=O)c1cccc(S(=O)(=O)NCc2ccccc2)c1)C1CCCCC1	none (no result: RORg inh, Gal4-VP16 FLuc)
CC(C)(C)C(=O)COC(=O)c1cc(-c2cccnc2)nc2ccccc12	RORg inh inconclusive, ELG1 repair inh inconclusive, MCF10A rereplic inconclusive, Gal4-VP16 FLuc 35µM
Cc1ccn2c(Nc3ccccc3C)c(-c3ccccn3)nc2c1	RORg inh 14.1µM, ELG1 repair inh inconclusive, MCF10A rereplic inconclusive, Gal4-VP16 FLuc inconclusive
CC1=C(C(=O)Nc2cc(C(=O)N3CCC(C)CC3)ccc2C)SCCO1	SW480 rereplic inconclusive
CCOC(=O)c1sc(NC(=O)Nc2ccccc2F)nc1C	RORg inh 7.94µM, ELG1 repair inh inconclusive, Gal4-VP16 FLuc 8.91µM
Cc1cc2cc(CCNC(=O)c3c(-c4ccccc4Cl)noc3C)c(=O)[nH]c2cc1C	ELG1 repair inh 13µM (no result: SW480 rereplic, MCF10A rereplic)
O=C(CSc1nc2ccccc2s1)NNC(=S)Nc1ccccc1	RORg inh 1µM, SW480 rereplic inconclusive, MCF10A rereplic inconclusive, Gal4-VP16 FLuc 4.47µM
O=C(NCc1ccc(F)cc1)N1CCc2ccccc2C1	RORg inh inconclusive, ELG1 repair inh inconclusive, Gal4-VP16 FLuc inconclusive
O=C(c1ccc2nc(N3CCOCC3)sc2c1)N1CCCC1	RORg inh inconclusive, ELG1 repair inh inconclusive
O=C(NCc1cccnc1)c1cc(Sc2ccc(F)cc2F)nc2ccccc12	ELG1 repair inh 21µM, MCF10A rereplic inconclusive
O=C(N/N=C/c1sc2ccccc2c1O)c1cccc2ccccc12	RORg inh 1.8µM, SW480 rereplic inconclusive, MCF10A rereplic inconclusive, Gal4-VP16 FLuc 4.5µM
COc1ccccc1N1CCN(Cc2cc(Br)c(O)c3ncccc23)CC1	RORg inh 1.1µM, ELG1 repair inh inconclusive, SW480 rereplic 5.2µM, MCF10A rereplic inconclusive, Gal4-VP16 FLuc 1.4µM
CCOC(=O)c1sc(NC(=O)c2ccc(S(=O)(=O)N(C)C)cc2)nc1C	RORg inh 0.25µM
CC(=C/c1ccco1)/C=N/NC(=O)CSc1nnc(SCc2ccc(C)cc2)s1	RORg inh inconclusive, ELG1 repair inh inconclusive, MCF10A rereplic inconclusive, Gal4-VP16 FLuc inconclusive
C/C(N)=C(/C#N)C(=O)COC(=O)[C@@H](NC(=O)c1ccccc1Cl)C(C)C	MCF10A rereplic 2.1µM
COc1ccc(C2c3[nH]c4ccccc4c3C[C@H]3C(=O)N(C4CCN(Cc5ccccc5)CC4)CC(=O)N23)cc1OC (some centres undefined)	SW480 rereplic 18µM, MCF10A rereplic inconclusive
CC(C)(C)CN1C(=O)C(=O)NC[C@@H]1CCCCN	none (no result: RORg inh, ELG1 repair inh, Gal4-VP16 FLuc)
COc1cccc(C(C(=O)NCC2CCCO2)N(C(=O)Cn2nnc3ccccc32)c2ccc(NC(C)=O)cc2)c1 (centres undefined)	none
CC(C)c1ccccc1NC(=S)NC(C)c1ccccc1 (centres undefined)	RORg inh inconclusive, SW480 rereplic inconclusive, Gal4-VP16 FLuc inconclusive
CC(=O)C1=C(c2ccc(Br)cc2)C(=O)c2ccccc2C1=O	RORg inh 14µM, ELG1 repair inh 3.7µM, SW480 rereplic 8.2µM, MCF10A rereplic 7.3µM, Gal4-VP16 FLuc 6.3µM
Cc1ccc(SCC(=O)Nc2ccccc2C(=O)O)cc1	ELG1 repair inh inconclusive
O=c1c(O)cc(C2Oc3cc(O)cc(O)c3CC2O)cc2c(C3Oc4cc(O)cc(O)c4CC3O)cc(O)c(O)c12 (centres undefined)	none (no result: ELG1 repair inh, SW480 rereplic, MCF10A rereplic)
CCc1ccc(N(C(=O)c2snc(C(N)=O)c2N)C(C(=O)NC2CCCC2)c2ccco2)cc1 (centres undefined)	ELG1 repair inh inconclusive, SW480 rereplic inconclusive, MCF10A rereplic 6.5µM
O=C(N/N=C/c1cc([N+](=O)[O-])ccc1O)Nc1ccccc1	RORg inh 4.5µM, ELG1 repair inh inconclusive, SW480 rereplic inconclusive, MCF10A rereplic inconclusive, Gal4-VP16 FLuc 22µM
O=C(/C=C/c1ccco1)NC(=S)Nc1cccc(-c2nc3ccccc3s2)c1	SW480 rereplic inconclusive, MCF10A rereplic 5.8µM (no result: RORg inh, ELG1 repair inh, Gal4-VP16 FLuc)
CSCC[C@H](NC(=O)Cc1ccc(Cl)cc1)C(=O)N1CCC2(CC1)NCCc1[nH]cnc12	none
CC(=O)Nc1ccc(NC(=O)c2cc(-c3ccc(C)c(C)c3O)n[nH]2)cc1	MCF10A rereplic inconclusive
O=C1C=C(c2ccc3ncccc3c2)C[C@@H](c2ccc(Cl)cc2)C1	ELG1 repair inh inconclusive, MCF10A rereplic 23µM (no result: RORg inh, Gal4-VP16 FLuc)
CCOC(=O)C1CCN(C(=O)c2oc3ccc(S(=O)(=O)N4CC(C)CC(C)C4)cc3c2C)CC1 (centres undefined)	ELG1 repair inh 10µM
CC(C)Cn1c(N)c(C(=O)COC(=O)C2CC(=O)N(Cc3ccccc3Cl)C2)c(=O)n(C)c1=O (centres undefined)	ELG1 repair inh inconclusive
CCOc1ccc(S(=O)(=O)NCc2ccc3c(c2)OCO3)cc1C(=O)O	none
Cc1sc2ncnc(N3CCN(Cc4ccccc4)CC3)c2c1-c1ccccc1	ELG1 repair inh inconclusive, MCF10A rereplic 16µM
CC(C)OC(=O)CSc1nnc2c(n1)[nH]c1ccc(F)cc12	SW480 rereplic inconclusive
CCOc1ccc2ccccc2c1C(=O)N1CCN(c2ccccc2)CC1	SW480 rereplic inconclusive, MCF10A rereplic 13µM
CCOc1cccc(-c2c(C(=O)N/N=C/c3cccs3)nnn2-c2nonc2N)c1	RORg inh 7.1µM, ELG1 repair inh inconclusive, SW480 rereplic inconclusive, Gal4-VP16 FLuc 11µM
